This is part of a sample that, as a whole, favours compounds with a hit. Of some 83,000 tested, about 20% had one in any assay.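 Single-concentration screen, 48 h exposure, 96-well plates. Endpoint: percent growth. Below 10 = active.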 Unmarked numbers belong to inactive results. Active and inactive are the calls of the source.
The molecules below were run on MDA-MB-468 breast (assay: NCI-60 one-dose screen, 48 h (100 = growth as untreated, 0 = no growth, -100 = all killed)). Details: 10 µM unless noted.
Experimental: Growth inhibition of the MDA-MB-468 human Breast tumor cell line is measured as a screen for anti-cancer activity. Cells are grown in 96 well plates and exposed to the test compound for 48 hours. Compounds are tested at a single concentration, which is 10^-5 M for most compounds. The reported endpoint is percent growth (GI% or GIPRCNT), where numbers from 0 - 100% represent growth inhibition, and numbers from -100% - 0 represent cell death. For example, a value of 40 represents 60% growth inhibition. A value of 0 means no net growth occurred over the course of the experiment. A value of -40 indicates 40% of cells at the beginning of the experiment died by the end of the experiment. A value of -100 means all cells are dead at the end of the experiment.
NCI-60 Human Tumor Cell Lines Screen was performed using the standard one-dose NCI protocol, which is described in more detail at https://dtp.cancer.gov/discovery_development/nci-60/default.htm.
Compounds with GIPRCNT values below 10 were considered active. Activity score was based on GIPRCNT using the following formula: […]
Score is 0 for GIPRCNT values of 100 or above, 50 for GIPRCNT values of 0, and 100 for GIPRCNT values of -100.
For `C[C@H](Nc1nc(NCCc2ccccc2)nc2ccccc12)c1ccccc1`, the growth was -96.3% (active). Work on `COc1cc(/C=C/C(=O)c2ccc(C)cc2)ccc1Oc1nc(Nc2ccc(F)cc2)nc(N(C)C)n1` yielded a growth of 40.1%. Molecule `N#Cc1c(-c2ccc(Br)cc2)nc2n[nH]c(-c3ccc(Br)cc3)c2c1-c1ccc(F)cc1` has a growth of 110%. `CN(C)CCCNC(=O)c1cc(NC(=O)c2cc(NC(=O)c3ccc(C#Cc4ccccc4)cc3)cn2C)cn1C` was tested, and the growth was -93.8% (active). With `CCCS(=O)(=O)N1CCCC(C(=O)Nc2nc3ccc(NC(=O)c4ccc(F)c(OC)c4F)cc3s2)C1` (stereo not given) the growth was 18.5%. For `CC(C)(C)OC(=O)/C=C/c1cccc2c1C(=O)NC(C)(c1cc3cc(Cl)ccc3oc1=O)N2` (stereo not given), the growth was 11.6%. Work on `CC(C)c1sc(NC(=O)c2cc(NC(=O)c3cc(NC(=O)c4nccn4C)cn3C)cn2C)nc1C(=O)NCCCN(C)C` yielded a growth of 65.3%. `C/C(=N\N=C1/C(=O)Nc2ccccc21)c1ccc2c(c1)Nc1ccccc1S2` showed a growth of 34.6%. For `N#Cc1c(-c2ccc(Br)cc2)nc2n[nH]c(-c3ccc(Br)cc3)c2c1-c1ccc(C(F)(F)F)cc1`, the growth was -4.16% (active). With `OCC1(CCCc2ccccc2)CCCN(c2nccc3ccccc23)C1` (stereo not given) the growth was -15.8% (active). For `COC(=O)/C=C/c1cccc2c1C(=O)NC(C)(c1cc3ccccc3oc1=O)N2` (stereo not given), the growth was 64.7%. With `COc1cccc(-c2nc(Nc3ccc(S(N)(=O)=O)cc3)c3ccccc3n2)c1` the growth was 24%. `Cc1ccc(-c2nc(C#N)c(S(=O)(=O)N3CCN(S(=O)(=O)c4ccccc4)CC3)o2)cc1` was tested, and the growth was -49.3% (active). In the case of `Cn1cc(-c2cc(N)n3nc(-c4cn(C)c5ccccc45)cc3n2)c2cc(Cl)ccc21`, the growth was -31.9% (active). `O=C(CSc1nc2ccccc2c(=O)[nH]1)NCCN1CCCCC1` showed a growth of 96.9%. In the case of `O=C(NNc1ccccc1)n1c(=O)c2ccccc2c(=O)n1-c1ccccc1`, the growth was 99%. For `C=CC[N+](C)(C)CCn1c2ccccc2c2nc3cc(C)c(C)cc3nc21`, the growth was -2.23% (active). `CN(C)c1nc(NCCNS(=O)(=O)c2ccc(C(=O)/C=C/c3ccc(C(F)(F)F)cc3)cc2)nc(Nc2ccc(F)cc2)n1` was tested, and the growth was -23.6% (active). `O=C(CN1C(=O)/C(=C/c2ccccc2F)SC1=S)N1CCOCC1` was tested, and the growth was -7.25% (active). With `Cc1ccccc1[C@H]1C(C(=O)c2ccc(Cl)cc2)C2(N[C@@H]1c1ccccc1)C(=O)Nc1ccc(Br)cc12` (stereo not given in full) the growth was -26.1% (active). `O=C(Cn1nc(-c2ccccc2)ccc1=O)N/N=C/c1ccc(N2CCOCC2)cc1` showed a growth of 104%. With `CN(C)c1nc(NCCNS(=O)(=O)c2ccc(C(=O)/C=C/c3ccc(Cl)cc3)cc2)nc(Nc2ccc(F)cc2)n1` the growth was -25.9% (active). In the case of `C=C1CCC2C3(C)COC(c4cc(F)cc(F)c4)OC3CCC2(C)C1CC(O)C1=CCOC1=O` (stereo not given), the growth was 70.7%. For `CCN(CC)c1ccc(/C=N/Nc2nc(-c3ccc(Br)cc3)cs2)c(O)c1`, the growth was 69%. For `Cc1cc(=O)oc2cc(OCCCOc3ccc(/C=C/C(=O)Nc4ccccc4N)cc3)ccc12`, the growth was -48.1% (active). `COc1ccc(C(=O)/C=C/c2ccc3ccccc3c2)cc1S(N)(=O)=O` was tested, and the growth was -67% (active). `N#Cc1c(-c2ccccc2Cl)cc(-c2c[nH]c3ccccc23)[nH]c1=O` showed a growth of 20.7%. `Clc1cccc(Cl)c1/C=C/c1cc(/C=C/c2ccc(Br)cc2)c2ccccc2n1` showed a growth of 111%. Molecule `CCCCCCCCc1ccc(C(=O)Nc2ccc(C)cc2C(=O)O)cc1C` has a growth of 92.8%. `Cc1cc(N=C2NC(=O)CS2)n[nH]1` showed a growth of 114%. `COc1cc(NC(=O)c2cccc(C3CCc4c(cc(OC)c(OC)c4OC)O3)c2)cc(OC)c1OC` (stereo not given) gave a growth of 29.3%. For `CC12CC[C@@H]3[C@]4(C)COC(c5cn[nH]c5-c5ccc(Br)cc5)O[C@@H]4CC[C@@]3(C)[C@@H]1CC(C1=CCOC1=O)O2` (stereo not given in full), the growth was 9.94% (active). In the case of `COc1ccc2[nH]cc(-c3cc(N)n4nc(-c5cn(C)c6ccccc56)cc4n3)c2c1`, the growth was -80.1% (active). For `COc1ccc2oc3c4[nH]c5ccccc5c4c4c(c3c2c1)C(=O)N(C(=O)OC(C)(C)C)C4=O`, the growth was -22.9% (active). With `COc1cc2c(c(OC)c1OC)C(=O)CC(c1cccc(NC(=O)[C@@H](N)CC(C)C)c1)O2` (stereo not given in full) the growth was 89.3%. With `Cc1nc(Nc2ncc(C(=O)Nc3c(C)cccc3Cl)s2)cc(N2CCN(CCCNC(=O)COc3ccc(C4CCC(=O)NC4=O)cc3)CC2)n1` (stereo not given) the growth was -23.4% (active). With `CC(=O)Nc1cccc(Nc2nc(NCc3ccccc3)c3ccccc3n2)c1` the growth was -93.7% (active). With `O=C(COc1ccc(NC(=O)Nc2ccccc2)cc1)N=Nc1c(O)[nH]c2ccc([N+](=O)[O-])cc12` the growth was -69.7% (active). For `Cc1sc2c(c1C)C(c1ccc(Cl)cc1)=N[C@@H](CC(=O)NCCCCCNC(=O)COc1ccc(C3CCC(=O)NC3=O)cc1)c1nnc(C)n1-2` (stereo not given in full), the growth was -20.8% (active). For `CCN1C(=O)/C(=N\N=C(/C)c2ccc3c(c2)Nc2ccccc2S3)c2cc(Cl)ccc21`, the growth was 9.33% (active).

— PubChem BioAssay (NCI)
